Screens from PubChem BioAssay.
Most compounds without a hit are left out; they make up all but 3.6% or so of the library.
mHTT CaM bind: mutant huntingtin-calmodulin interaction inhibitors – biochemical, AlphaScreen, primary screen; P42858; AlphaScreen His-mHTT/GST-CaM binding, luminescence; inhibition, % at 15 µM; actives 3.6% (n = 190,000); AID 1671202, 2021;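 note: 0% = both proteins with DMSO and 100% = one protein alone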
Pf apPOL block: Pf-apPOL inhibitors, biochemical, fluorescence. Plasmodium falciparum apicoplast DNA polymerase (apPOL). Recombinant Pf-apPOL, molecular beacon fluorescence, 1.5 h. inhibition, % at 10 µM. actives 0.25% (n = 210,000)
The depositor's hits bear a star. Cut-off read from the data, not from the text of the source: active = inhibition above about 50%; inactive = the rest.

CC(=O)Nc1ccc(-c2nc3ccccc3[nH]2)cc1 was read as mHTT CaM bind 7.2 and Pf apPOL block -0.2.
Screening CCOc1ccccc1CN1CCc2nc(Nc3ccc4c(c3)OCCO4)ncc2C1 returned mHTT CaM bind 83.3* and Pf apPOL block -2.8.
`CCN(Cc1ccccc1)S(=O)(=O)c1ccc(C(=O)Nc2nnc(C3CC3)o2)cc1` gave mHTT CaM bind 72.0* and Pf apPOL block -63.0.
For COc1ccc(CCN2CC(=O)N3CCCC(C4=CC(=O)C=CC4=O)=C3C2=O)cc1OC the results were mHTT CaM bind 21.0 and Pf apPOL block 2.1.
CCOc1ccc(C2CC(c3cc(OC)c(OC)c(OC)c3)n3nnnc3N2)cc1 (stereo not drawn) was read as mHTT CaM bind 1.0 and Pf apPOL block -4.0.
`O=C(O)Cc1ccc2c(c1)[nH]c1ccc(Br)cc12` gave mHTT CaM bind 0.0 and Pf apPOL block -24.0.
CC(C)c1cc(C2CCCN2C(=O)Nc2ccccc2)no1 (stereo not drawn) was read as mHTT CaM bind -2.5 and Pf apPOL block -1.9.
For CN1C(=O)c2ccccc2Oc2ccc(C(=O)N3CCCC3)cc21 the results were mHTT CaM bind 5.2 and Pf apPOL block -6.7.
CCOc1cc(C2Nc3cc(C)c(C)cc3NC3=C2C(=O)CC(C)(C)C3)cc(Cl)c1O (stereo not drawn) was read as mHTT CaM bind 53.0* and Pf apPOL block -6.3.
Screening Cc1cc(C)nc(SC2=CS(=O)(=O)c3ccccc32)n1 returned mHTT CaM bind -2.0 and Pf apPOL block 25.2.
Screening CCCS(=O)(=O)n1c(SCC(=O)Nc2ccc(OCC)cc2)nc2ccccc21 returned mHTT CaM bind 3.0 and Pf apPOL block -2.0.
COCCC1CCN(C(=O)c2ccc(OC)cc2C)CC1 was read as mHTT CaM bind -3.5 and Pf apPOL block -8.1.
`CCCCC[C@@H](C)N1C[C@H](COCc2ccccc2)Oc2cc(N3CCC[C@H]3C(N)=O)ccc2S1(=O)=O` gave mHTT CaM bind 21.9 and Pf apPOL block -4.7.
`CC(=O)N(C)CC(=O)N1N=C(c2ccc(F)cc2)CC1c1ccccc1` (stereo not drawn) gave mHTT CaM bind 21.0 and Pf apPOL block 6.8.
Cc1c(Cl)cccc1S(=O)(=O)NCC1CCN(C(=O)c2cccn(C)c2=O)CC1 was read as mHTT CaM bind -4.3 and Pf apPOL block -5.4.
For CCN(C)c1nc(-c2cccc(F)c2)c2c(N)n(-c3cc(F)ccc3F)nc2n1 the results were mHTT CaM bind 53.9* and Pf apPOL block -0.4.
Cc1ccc2nc(C(=O)NCc3cccc(F)c3)cn2c1 was read as mHTT CaM bind -5.7 and Pf apPOL block -0.9.
Fc1ccc([C@@H]2Nc3c(F)cccc3[C@@H]3C=CC[C@@H]32)cc1 was read as mHTT CaM bind -10.6.
For CC(C)N(C)c1nc(-c2ccccc2)ncc1C(=O)Nc1ccc(F)cc1 the results were mHTT CaM bind -6.9 and Pf apPOL block -1.1.
CCOc1cccc2c1OC(c1ccc(OC)c(OC)c1OC)N1N=C(c3ccc(C)o3)CC21 (stereo not drawn) was read as mHTT CaM bind 61.0* and Pf apPOL block -15.1.
Screening COc1ccc(CCNC(=O)C(=O)NCC2COC3(CCCC3)O2)cc1OC (stereo not drawn) returned mHTT CaM bind -0.8 and Pf apPOL block 2.4.
For COc1ccc(CCCC(=O)O)cc1C the results were mHTT CaM bind 2.0 and Pf apPOL block 62.7*.
FC(F)(F)c1ccc(-c2noc(-c3ccno3)n2)cc1 was read as Pf apPOL block -7.1.
`CN1C(=O)c2ccccc2C(C(=O)N2CCCCCC2)C1c1cn(C)c2ccccc12` (stereo not drawn) gave mHTT CaM bind 7.0 and Pf apPOL block 5.9.
Screening COCCN=C1Nc2ccccc2NC12CCCN(C(=O)Cc1cccc(C)c1)C2 (stereo not drawn) returned mHTT CaM bind 52.0* and Pf apPOL block -4.2.
`COc1ccccc1C1CC(c2c(-c3ccccc3)c3cc(Br)ccc3[nH]c2=O)=NO1` (stereo not drawn) gave mHTT CaM bind 15.0 and Pf apPOL block 4.5.
Screening C=CCn1c(SC(C(=O)c2ccccc2)c2ccccc2)nnc1-c1cccc([N+](=O)[O-])c1 (stereo not drawn) returned mHTT CaM bind 3.2 and Pf apPOL block -3.1.
For O=C(/C=C/c1ccco1)Nc1c2c(nn1-c1ccc(F)cc1)CSC2 the results were mHTT CaM bind 98.0* and Pf apPOL block 0.6.
`COc1ccc(CC(=O)N2CCCC2c2ccc(C)cc2)cc1` (stereo not drawn) gave mHTT CaM bind -1.8 and Pf apPOL block -1.1.
Cc1ccc(NC(=O)CCCOc2ccc(Cl)cc2)c([N+](=O)[O-])c1 was read as mHTT CaM bind 3.2 and Pf apPOL block -3.9.
COc1ccc(N)cc1-n1c(C)ccc1C was read as mHTT CaM bind 76.3* and Pf apPOL block -4.0.
`O=C1C=CC(=O)N1c1ccc(-c2nc3ccccc3o2)cc1` gave mHTT CaM bind 53.0* and Pf apPOL block -1.9.
COc1ccc(Cl)cc1C(=O)O/N=C1\C=C(C(C)C)C(=O)C=C1C was read as mHTT CaM bind active and Pf apPOL block 8.0.
Screening Cc1ccc(NC(=S)N2CCc3sccc3C2C)cc1Cl (stereo not drawn) returned Pf apPOL block 5.5.
O=C(Cn1cnc2c(oc3ccccc32)c1=O)Nc1cc(F)ccc1F was read as mHTT CaM bind -1.2 and Pf apPOL block -3.1.
Cc1ccc(NC(=O)C2CCN(c3ncnc4c3nc3n4CCCCC3)CC2)cc1C was read as mHTT CaM bind 10.5 and Pf apPOL block -6.0.
For O=c1[nH]c2ccc(Br)cc2c(-c2ccccc2)c1CN1CCCCC1 the results were mHTT CaM bind 100.0* and Pf apPOL block -3.1.
Screening CCN(CC)c1ccc(/C=C2/C(=O)ON=C2C)cc1 returned mHTT CaM bind 50.0* and Pf apPOL block 0.3.
`O=S(=O)(Nc1ccc(Cl)cn1)c1ccc2[nH]c3c(c2c1)CCCC3` gave mHTT CaM bind 54.9* and Pf apPOL block -1.6.
`Cc1cccc(NC(=O)c2cc3cc(Br)ccc3oc2=N)c1` gave mHTT CaM bind 4.0 and Pf apPOL block -0.1.
Screening COc1ccccc1NCC(O)CC1C(C)=C(C)c2ccccc21 (stereo not drawn) returned mHTT CaM bind 63.4* and Pf apPOL block 1.2.
Screening CCCC(C(=O)O)N1C(=O)C(=Cc2cccc(OC)c2OC)SC1=S (stereo not drawn) returned mHTT CaM bind 22.0 and Pf apPOL block -27.6.
`COc1ccc(-c2nc3cccnc3n2C2CCN(C(=O)NC(C)C)C2)cc1` (stereo not drawn) gave mHTT CaM bind 0.9 and Pf apPOL block -2.9.
COCCCNC(=O)c1cnn2c(C)c(Cc3ccc(Cl)cc3)c(C)nc12 was read as mHTT CaM bind 90.0* and Pf apPOL block -13.8.
CCNC(=O)c1cc2c(=O)n3cc(C)ccc3nc2n(Cc2ccco2)c1=N was read as mHTT CaM bind -2.0 and Pf apPOL block 1.4.
Screening COc1ccc(CCC(=O)Nc2ccc3ncnc(N4CCCCC4)c3c2)cc1 returned mHTT CaM bind 19.0 and Pf apPOL block -5.2.
Screening CCSc1nnc(NC(=O)c2ccc(N3CCCC3)nn2)s1 returned mHTT CaM bind 25.7 and Pf apPOL block -6.3.
`COc1ccc(C(=O)N2CCc3cc(OC)c(OC)cc3C2)cc1OC` gave mHTT CaM bind -3.0 and Pf apPOL block -5.2.
`COc1ccc(-c2cc3nc(C)cc(Nc4ccc(C(N)=O)cc4)n3n2)cc1OC` gave mHTT CaM bind 22.5 and Pf apPOL block 11.8.
